The list is not random: actives were taken first. Their share in the collection is about 12%.
Pf growth 96h = inhibits malaria parasite growth, 96 h | P. falciparum luciferase reporter growth, 96 h | Potency, µM (doses to about 28.7 µM), inactives show at the highest dose activity change, negative = inhibition, usual class: inhibitors | 6.9% of 320,000 active; note: % is set by controls: 0 for no effect and ±100 for the full control effect
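P. falciparum expressing integrated firefly luciferase grown in erythrocytes (2% hematocrit, 0.05% parasitemia final) with compounds for 96 hours at 37 C, 5% CO2. Growth inhibition read as loss of luminescence after adding luciferase detection reagent.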
Sm TGR block = inhibitors of Schistosoma mansoni thioredoxin glutathione reductase; 3% of 360,000 active; purified TGR, DTNB reduction, TNB absorbance 405 nm; Potency, µM (top dose mostly 114 µM), for inactives: at the top dose activity change, negative = inhibition, actives largely listed as inhibitors; Q962Y6; AID 485364; note: % is set by controls: 0 for no effect and ±100 for the full control effect; nearly all actives have a fitted effect of over 60% in size
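TGR 20 nM + NADPH 100 uM (dispensed conc.), cpd preinc 15 min RT; start with NADPH (500 uM addition) then DTNB (15 mM addition). Kinetic TNB absorbance, 405 nm filter. Four-parameter Hill fit across titration.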
Pf growth 48h = inhibits P. falciparum growth in the first generation, 48 h | P. falciparum luciferase growth in erythrocytes, 48 h | Potency, µM (highest dose often 28.7 µM), without a hit: top-dose activity change, negative = inhibition, actives largely listed as inhibitors | 5.9% of 310,000 active; note: % is set by controls: 0 for no effect and ±100 for the full control effect
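Luciferase-expressing P. falciparum in infected erythrocytes (2% hematocrit, 0.1% parasitemia final) in RPMI 1640/0.5% Albumax were exposed to compound for 48 hours at 37 C, 5% CO2; growth read as luminescence.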
SARS PLP yeast = inhibitors of SARS-CoV papain-like protease in yeast | 0.19% of 330,000 active | S. cerevisiae expressing SARS-CoV PLpro, growth rescue | Potency, µM (top dose mostly 32.9 µM), for the others: at the top dose activity, positive = growth rescue, most hits filed as activators; calls by dose curve; note: 0% is about no effect; nearly all actives have a fitted effect of over 55% in size
* = called active by the depositor; ? = inconclusive; . = no result given; [ ] = dose if it differs, or a comment. Unless noted, calls come from the whole dose curve; as a rule, active = well fitted curve in the direction sought with a large enough effect; inconclusive = small, poorly fitted or top-dose-only effect, or another doubt; inactive = no such curve, though single readings can be large; an effect the other way counts as inactive or inconclusive. Potency is the fitted concentration of half-maximal effect.

SMILES	Pf growth 96h	Sm TGR block	Pf growth 48h	SARS PLP yeast
CCO[C@H]1OC(C(=O)NCc2nc3ccccc3[nH]2)=C[C@@H](c2ccc(C(F)(F)F)cc2)[C@@H]1CCCO	1.5µM*	8%	?	0%
CCOC(=O)C1(CCOc2ccccc2)CCN(Cc2ccc(NC(C)=O)cc2)CC1	15%	5%	13µM*	1%
Brc1cc2c(cc1Cn1c(-c3cncs3)nc3ccccc31)OCO2	?	-7%	?	0%
COC(=O)c1c(NC(=O)CN2CCC3(O)CCCCC3C2c2ccc(OC)cc2OC)sc(C)c1C (stereo unspecified)	-18%	-15%	12µM*	-34%
CC(=O)N1c2c(cc(Br)cc2S(=O)(=O)NCc2ccccc2Cl)CC1C (stereo unspecified)	.	9%	.	.
COc1ccccc1OCCCOc1c(C)cc(C)cc1Br	?	1%	?	-11%
CCCCCn1c(N2CCN(c3cccc(Cl)c3)CC2)nc2c1c(=O)[nH]c(=O)n2C	5.9µM*	-5%	.	0%
CCSCCc1nnc(NC(=O)Nc2cccc(C(F)(F)F)c2)s1	?	-1%	5.2µM*	2%
CCc1ccc(NC(=O)CCS(=O)(=O)c2ccc3c(c2)n(C)c(=O)c(=O)n3C)cc1	.	-7%	.	.
COc1cc(C(O)C(=O)O)ccc1O (stereo unspecified)	0%	10µM*	10%	.
Cc1cc(NC(=O)COC(=O)C2=NN(c3ccccc3)C(=O)CC2)c([N+](=O)[O-])cc1C	.	.	.	-6%
COc1ccccc1C(=O)Nc1c(C(=O)N(C)c2ccccc2)sc2nc(C)cc(C)c12	.	6%	.	.
O=C(N[C@H](Cc1cc(=O)[nH]c2ccccc12)C(=O)O)c1ccc(Cl)cc1	-1%	-8%	-6%	3%
Cc1ccc(NC(=Nc2ccc(Br)cc2)N2CCOCC2)cc1C	?	7%	?	-8%
CCN(CC)c1ccc(/C=C/C(=O)c2cccnc2)cc1	?	4%	0.93µM*	2%
O=C(COc1ccc(F)cc1)NCC1CCCO1 (stereo unspecified)	1.7µM*	2%	29%	-2%
COc1ccc(S(=O)(=O)Nc2ccccc2N2CCOCC2)cc1[N+](=O)[O-]	9%	-20%	13µM*	-4%
C/C(=N\NC(=O)c1nnn(-c2nonc2N)c1-c1ccc2c(c1)OCO2)c1cccs1	12µM*	-7%	?	1%
CCCc1cc(=O)oc2cc(OCc3ccc(C(=O)O)cc3)ccc12	?	-1%	26%	2%
Cc1cc(O)c(C(c2ccccc2)N2CCN(c3ccccc3)CC2)c(=O)n1Cc1ccco1 (stereo unspecified)	.	3.2µM*	.	.
Cc1nc([N+](=O)[O-])c(Br)n1CC(=O)c1cccc([N+](=O)[O-])c1	?	2µM*	?	-2%
COc1ccc(S(=O)(=O)N2CCC(C(=O)NCc3ccco3)CC2)cc1	?	-11%	3.3µM*	6%
COc1ccc(Cn2c(SCc3ccc(C)cc3)nc3cc(OC)c(OC)cc3c2=N)cc1Cl	2.3µM*	1%	1.7µM*	-29%
CCOc1cc(/C=C/c2cccc[n+]2C)ccc1OCC(=O)Nc1ccc(C)cc1	5.2µM*	-5%	0.93µM*	-4%
COc1cc(CN2CCNC(=O)C2CC(=O)NCCC2=CCCCC2)cc(OC)c1 (stereo unspecified)	?	40µM*	?	0%
SMILES	Pf growth 96h	Sm TGR block	Pf growth 48h	SARS PLP yeast
COc1ccc(N2C3=C(C(=O)CC(C)(C)C3)C(c3cnn(C)c3)C3=C2CC(C)(C)CC3=O)cc1	4.1µM*	-12%	7.4µM*	0%
COc1ccc(N(C(=O)CSCC(=O)Nc2cc(C)on2)C(C(=O)NC2CCCCC2)c2ccc(O)c(O)c2)cc1 (stereo unspecified)	2.6µM*	-16%	-4%	-9%
COc1ccc(N2CCN(C(c3cccs3)c3nnnn3C3CCCC3)CC2)cc1 (stereo unspecified)	.	11%	?	-5%
CCCN1CCN(C(=O)C(NC(=O)c2ccco2)C(C)C)CC1 (stereo unspecified)	30%	4%	-1%	-6%
Cc1cccc(-c2nc(SCC(=O)Nc3ccc4c(c3)OCO4)c(-c3ccccc3)[nH]2)c1	.	-7%	.	.
O=C(NC1CCCCC1)C(c1ccncc1)N(Cc1ccc2c(c1)OCO2)C(=O)C(F)(F)F (stereo unspecified)	2.1µM*	45µM*	9.3µM*	-7%
Cc1nn(-c2ccc(Cl)cc2)c(=O)c2ccccc12	123%	.	74%	0%
O=S(=O)(c1ccccc1)N1CCN(S(=O)(=O)c2ccc(F)cc2)CC1	10µM*	-21%	35%	5%
Cc1ccc(S(=O)(=O)ON2C(=O)c3ccccc3C2=O)c(C)c1	-14%	1.4µM*	3%	-20%
Cn1c(=O)[nH]c(=O)c2c1nc(Br)n2Cc1ccccc1Cl	4%	8%	?	-3%
CN(CCC#N)C(=O)COC(=O)/C=C/c1cccs1	-3%	1%	3%	0%
C=C1SC(Nc2c(C)cccc2C)=NC12CCCCC2	?	22%	?	2%
CC(C)CN1CCN(Cc2cccc3cccnc23)CC1CCO (stereo unspecified)	78%	9%	23%	-2%
O=C(CN1CCN(c2ccc(F)cc2)CC1)Nc1ccccc1C(=O)NCCc1ccccc1	?	-9%	?	-2%
CC(NCc1ccncc1)C12CC3CC(CC(C3)C1)C2 (stereo unspecified)	-22%	.	?	0%
Cc1cc(=O)n(CC(=O)NCCC(C)C)c2c1c(C)nn2C	.	6%	.	.
CCOC(=O)N1CCN(C(=O)/C(=C/c2cccc3ccccc23)NC(=O)c2ccc(OC)cc2)CC1	9.3µM*	4%	13µM*	-1%
O=C(CSc1nnc(Nc2ccccc2F)s1)NCC1CCCO1 (stereo unspecified)	.	.	.	-3%
Cc1ccc(C)c(NC(=O)c2nc(-c3ccccc3)n(-c3ccccc3)n2)c1	9.3µM*	-27%	.	7%
CC(C)(C)OC(=O)N1CCC(c2c(C(=O)NCc3cccs3)cnn2-c2ccc(F)cc2F)CC1	.	30%	.	.
COc1ccc(C2CC(c3cccs3)=NN2C(=O)CSc2nc(=O)n3cc(C)ccc3n2)cc1 (stereo unspecified)	8.3µM*	4%	10µM*	7%
Cc1cccc(NC(=O)CSc2nnc(CNC(=O)c3c(F)cccc3Cl)o2)c1C	.	5%	.	.
C#CC(C)(C)NS(=O)(=O)c1cc(-c2nnc(Nc3ccc(C)cc3)c3ccccc23)ccc1C	.	5%	.	.

Screening results deposited in PubChem BioAssay by National Center for Advancing Translational Sciences (NCATS).
